Data: PubChem BioAssay AID488984 (The Scripps Research Institute Molecular Screening Center, 2010)
Activity calls are given as the source filed them. Cut-off read from the data, not from the text of the source: active = inhibition above about 55%; inactive = the rest.

The compounds below were run on SARS coronavirus 3C-like protease (3CLpro, nsp5) (assay: blockers of SARS 3CLpro activity – biochemical, fluorescence, set 2, late-stage follow-up (AID 488984)). Settings: recombinant 3CLpro, fluorogenic peptide cleavage; at 100 µM; active compounds read high.

Row | SMILES | inhibition
1 | Cc1nc2ccccc2n1CC(=O)N(c1ccc(NC(=O)C(C)C)cc1)C(C(=O)NC(C)(C)C)c1ccsc1 (centres undefined) | 0.26% (inactive)
2 | Cc1nccn1CC(=O)N(c1ccc(NS(C)(=O)=O)cc1)C(C(=O)NC(C)(C)C)c1ccsc1 (centres undefined) | 0.44% (inactive)
3 | CC(C)(C)NC(=O)C(c1cccnc1)N(C(=O)Cc1c[nH]c2ccccc12)c1ccc(OCF)cc1 (centres undefined) | 11.5% (inactive)
4 | CC(=O)Nc1ccc(N(C(=O)Cn2cnc3ccccc32)C(C(=O)NC(C)(C)C)c2ccsc2)cc1 (centres undefined) | 2.63% (inactive)
5 | CC(C)(C)NC(=O)C(c1cccnc1)N(C(=O)c1cccc2c1CCCC2)c1ccc(C(C)(C)C)cc1 (centres undefined) | 12.7% (inactive)
6 | CC(C)(C)NC(=O)C(c1ccsc1)N(C(=O)Cc1cccnc1)c1ccc(F)cc1 (centres undefined) | 19% (inactive)
7 | CC(C)(C)NC(=O)C(c1ccsc1)N(C(=O)Cc1cccc2ccccc12)c1ccc(OCF)cc1 (centres undefined) | 18.2% (inactive)
8 | CC(C)(C)NC(=O)C(c1ccsc1)N(C(=O)c1ccc(C#N)cc1)c1ccc(OCF)cc1 (centres undefined) | 17.8% (inactive)
9 | CCC(=O)Nc1ccc(N(C(=O)Cn2nnc3ccccc32)C(C(=O)NC(C)(C)C)c2ccsc2)cc1 (centres undefined) | 94.2% (active)
10 | CC(C)(C)NC(=O)C(c1cccnc1)N(C(=O)c1cccc2c1CCCC2)C1CC1 (centres undefined) | 8.14% (inactive)
11 | CC(C)(C)NC(=O)C(c1ccsc1)N(C(=O)c1ccco1)C1CC1 (centres undefined) | 7.74% (inactive)
12 | CC(C)(C)NC(=O)C(c1ccsc1)N(C(=O)Cc1cccnc1)c1ccc(OCF)cc1 (centres undefined) | 56.1% (active)
13 | CCC(=O)Nc1ccc(N(C(=O)Cn2c(C)nc3ccccc32)C(C(=O)NC(C)(C)C)c2ccsc2)cc1 (centres undefined) | 0.52% (inactive)
14 | CC(C)(C)NC(=O)C(c1cccnc1)N(C(=O)Cc1c[nH]c2ccccc12)C1CC1 (centres undefined) | 8.97% (inactive)
15 | CC(C)c1ccc(N(C(=O)c2cccc3c2CCCC3)C(C(=O)NC(C)(C)C)c2ccsc2)cc1 (centres undefined) | 7.39% (inactive)
16 | CC(C)(C)NC(=O)C(c1ccsc1)N(C(=O)c1ccco1)c1ccc(F)cc1 (centres undefined) | 11.2% (inactive)
17 | CC(C)(C)NC(=O)C(c1ccsc1)N(C(=O)Cc1c[nH]c2ccccc12)C1CC1 (centres undefined) | 48.4% (inactive)

Row | SMILES | inhibition
18 | CC(C)c1ccc(N(C(=O)c2ccc(C(F)(F)F)nc2)C(C(=O)NC(C)(C)C)c2ccsc2)cc1 (centres undefined) | 8.21% (inactive)
19 | CC(C)(C)NC(=O)C(c1cccnc1)N(C(=O)c1ccc(C#N)cc1)c1ccc(OCF)cc1 (centres undefined) | -7.47% (inactive)
20 | CC(C)(C)NC(=O)C(c1cccnc1)N(C(=O)c1ccc(C(F)(F)F)nc1)C1CC1 (centres undefined) | 5.34% (inactive)
21 | CC(C)(C)NC(=O)C(c1ccsc1)N(C(=O)Cc1c[nH]c2ccccc12)c1ccc(C(C)(C)C)cc1 (centres undefined) | 26.3% (inactive)
22 | CC(C)(C)NC(=O)C(c1ccsc1)N(C(=O)Cc1cccnc1)C1CC1 (centres undefined) | 25.9% (inactive)
23 | CC(C)(C)NC(=O)C(c1ccsc1)N(C(=O)Cc1cccnc1)c1ccc(C(C)(C)C)cc1 (centres undefined) | 37.4% (inactive)
24 | CC(C)c1ccc(N(C(=O)c2ccco2)C(C(=O)NC(C)(C)C)c2ccsc2)cc1 (centres undefined) | 6.57% (inactive)
25 | CC(C)(C)NC(=O)C(c1ccsc1)N(C(=O)c1cccc2c1CCCC2)c1ccc(C(C)(C)C)cc1 (centres undefined) | 12.9% (inactive)
26 | CC(C)(C)NC(=O)C(c1cccnc1)N(C(=O)Cc1cccc2ccccc12)c1ccc(C(C)(C)C)cc1 (centres undefined) | 19.6% (inactive)
27 | CC(C)(C)NC(=O)C(c1cccnc1)N(C(=O)c1n[nH]c2ccccc12)c1ccc(F)cc1 (centres undefined) | 9.24% (inactive)
28 | CC(C)(C)NC(=O)C(c1cccnc1)N(C(=O)c1ccc(C#N)cc1)c1ccc(C(C)(C)C)cc1 (centres undefined) | -0.02% (inactive)
29 | CC(C)(C)NC(=O)C(c1ccsc1)N(C(=O)Cc1c[nH]c2ccccc12)c1ccc(OCF)cc1 (centres undefined) | 35.6% (inactive)
30 | CC(=O)Nc1ccc(N(C(=O)Cn2ccnc2C)C(C(=O)NC(C)(C)C)c2ccsc2)cc1 (centres undefined) | 2.36% (inactive)
31 | CC(C)(C)NC(=O)C(c1ccsc1)N(C(=O)Cn1nnc2ccccc21)c1ccc(N)cc1 (centres undefined) | 74.8% (active)
32 | CC(C)c1ccc(N(C(=O)c2ccco2)C(C(=O)NC(C)(C)C)c2cccnc2)cc1 (centres undefined) | 65.6% (active)
33 | CC(C)(C)NC(=O)C(c1cccnc1)N(C(=O)c1cccc2c1CCCC2)c1ccc(OCF)cc1 (centres undefined) | 16% (inactive)
34 | CCC(=O)Nc1ccc(N(C(=O)Cn2cnc3ccccc32)C(C(=O)NC(C)(C)C)c2ccsc2)cc1 (centres undefined) | 61.1% (active)
